What all share (experiment): NCI-60 one-dose screen, 48 h (100 = growth as untreated, 0 = no growth, -100 = all killed)
The test system of test [1] is NCI-H23 lung. The note with it: 10 µM unless noted.
Test [2] concerns NCI-H226 lung. The conditions noted are these: 10 µM unless noted.
Test [3] deals with NCI-H322M lung. The note with it: 10 µM unless noted.
Test [4] relates to HOP-62 NSCLC. The note with it: 10 µM unless noted.
In test [5] the test system is NCI-H460 lung. The conditions noted are these: 10 µM unless noted.
For test [6], the system named is HOP-92 NSCLC. The conditions noted are these: 10 µM.
Test [7] relates to NCI-H522 lung. The conditions noted are these: 10 µM unless noted.
For test [8], the system named is A549/ATCC NSCLC. The conditions noted are these: 10 µM unless noted.
Test [9] concerns 786-0 renal. The conditions noted are these: 10 µM unless noted.
Test [10] has as its system COLO 205 colon. The conditions noted are these: 10 µM unless noted.

Compounds without any hit were thinned out: in the full panel of roughly 83,000, 20% have a hit.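 Single-concentration screen, 48 h exposure, 96-well plates. Endpoint: percent growth. Below 10 = active.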 Unmarked numbers belong to inactive results. Active and inactive are the calls of the source.

For `COc1cc(Nc2c(C#N)cnn3cc(-c4cnn(CC(C)(C)O)c4)cc23)ccc1Cl`, the growth in [1] is 41.4%; in test [2], 42.1%; in [3], 41.9%; in test [4] it was 45.6%; in [5], 59.7%; in test [6], 58.1%. The growth in test [7] was 15%; in [8], 52.4%; in test [9], 34.7%; in test [10], 75.9%.

`O=C(CNc1nc(-c2cccc([N+](=O)[O-])c2)cs1)Nc1cccc(Cl)c1`: the growth in test [1] was 96%; in test [2], 99.4%; in test [3], 101%; in [4], 96.6%; in [5] it was 113%; in [6], 104%. The growth was 98.3% in [7], 108% in test [8], 105% in test [9] and 112% in test [10].

As for `O=C(CSc1nc2ccccc2c(=O)n1-c1ccc(Cl)cc1)N/N=C/c1ccc(N2CCCCC2)cc1`, the growth in test [1] was 65.9%; in [2] it was 38.2%; in test [3] it was 77%; in test [4], 18.4%; in test [5], 9.74% (active); in [6], 62.3%. Besides, the growth in test [7] is 88.1%; in test [8] it was 49.4%; in [9] it was 7.2% (active); in [10] it was 82.1%.

As for `CC(Nc1c(C#N)cnc2ccc(-c3cnc(N)nc3)cc12)c1ccccc1` (stereo not given), the growth in test [1] was 13.1%; in test [2] it was 18.4%; in test [3] it was 6.93% (active); in [4] it was 10.6%; in test [5], 13.1%; in [6], -17.3% (active). The growth in test [7] was 7.27% (active); in [8], 11.6%; in test [9], 12.2%; in [10], 24%.

With `C[C@H](CCC(=O)NCc1ccc(C(=O)Nc2ccccc2N)cc1)[C@H]1CC[C@H]2[C@@H]3[C@@H](O)C[C@@H]4C[C@H](O)CC[C@]4(C)[C@H]3CC[C@]12C`, the growth in [1] is 66.7%; in [2] it was 57.1%; in test [3] it was 79%; in test [4], 58.3%; in test [5] it was 60.8%; in [6] it was 69.1%. Further, the growth in test [7] was 37.8%; in test [8], 90.3%; in test [9] it was 71.4%; in test [10], 65.2%.

On to `CC1=NC2=NC(=O)/C(=C3/N=C(C)C=C(c4ccccc4)N3N)NN2C(c2ccccc2)=C1`, for which the growth was 106% in test [1]; 88.3% in test [2]; 103% in [3]; 94.3% in [4]; 111% in [5]; 100% in test [6]. Also, the growth in [7] was 97.9%; in [8], 109%; in test [9] it was 108%; in test [10], 114%.

As for `COc1ccc(Cn2cc3c(c2-c2cc(OC)c(OC)c(OC)c2)CCc2c(CN4CCCC4)noc2-3)cc1`, the growth in test [1] was 7.29% (active); in test [2] it was 61.7%; in [3], 51.8%; in [4], 33.8%; in [5], 9.59% (active); in test [6], 75.5%. The growth in [7] is 28.2%; in [8], 25.8%; in test [9], 47.9%; in [10], 8.39% (active).

On to `CC(=O)C1=C(C)NC(NN)=NC1c1cccc(Cl)c1` (stereo not given), for which the growth is 99.9% in [1]; 103% in test [2]; 96.7% in test [3]; 99.2% in test [4]; 112% in test [5]; 99.9% in [6]. The growth in test [7] is 97.9%; in [8], 110%; in test [9], 104%; in [10], 114%.

In the case of `O=C1Nc2ccccc2/C1=C/c1ccc(COCC2CO2)n1-c1ccc(O)cc1` (stereo not given), the growth is 100% in [1]; 109% in [2]; 107% in test [3]; 105% in test [4]; 113% in test [5]; 124% in [6]. For the same compound, the growth is 93.5% in [7], 104% in [8], 103% in test [9] and 116% in test [10].

Regarding `O=C1[C@H]2Cc3c([nH]c4ccccc34)[C@@H](c3c(Cl)cccc3Cl)N2C(=O)CN1C1CCN(CC2CCCCC2)CC1`, the growth in [1] is 94.5%; in [2], 86.1%; in test [3] it was 94.7%; in test [4] it was 93.3%; in test [5], 63.6%; in test [6] it was 54.9%. The growth is 101% in test [7], 94.3% in test [8], 83.2% in test [9] and 105% in [10].

For `COC(=O)C(Cc1ccccc1)Nc1nc(NC(Cc2ccccc2)C(=O)OC)nc(N2CCOCC2)n1` (stereo not given), the growth in [1] was 107%; in [2] it was 102%; in test [3], 97.4%; in test [4], 97.3%; in test [5], 107%; in test [6] it was 119%. Moreover, the growth in test [7] is 91%; in [8], 108%; in [9], 100%; in [10], 105%.

Take `O=C(NCCN1CCCC1)c1ccc(-c2nc3ccc4[nH]ncc4c3c3c2CCCC3)cc1`: the growth was -14.8% (active) in test [1]; 13.6% in [2]; 3.73% (active) in test [3]; 15.8% in test [4]; -5.93% (active) in test [5]; -15.4% (active) in test [6]. For the same compound, the growth in test [7] is -29.2% (active); in test [8], 6.08% (active); in test [9], 6.43% (active); in test [10], -14.8% (active).

In the case of `CCOC(=O)C1=NNC(c2ccc(Cl)cc2)C1C(=O)N1C(=S)NC(=O)C1CC(C)C` (stereo not given), the growth in test [1] was 99.3%; in test [2] it was 92%; in [3] it was 94.7%; in test [4], 92.8%; in test [5], 105%; in test [6] it was 90.2%. The growth is 88.4% in test [7], 110% in test [8], 108% in test [9] and 109% in test [10].

The record behind these values is PubChem BioAssay (NCI).
